Laboratory results from PubChem BioAssay AID1159580 (chemical genetic matrix, 2015).
Hit rate of the full screen: of about 5,500 compounds, about 2,000 (36%) were called active. Not shown: some 18% with an inconclusive outcome. No stated cut-off is given here; in the data, active means normalized growth mostly below about 0.91 (no sharp cut-off); inconclusive means no clear call, values can overlap the other calls; inactive means mostly above about 0.92. This is one part of the list.

Assay: chemical genetic growth profiling, strain panel (AID 1159580);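 further: tested at 20 µM; growth read once vehicle control cultures reached saturation at 30 °C; 1 = growth at the plate median or of vehicle wells; lower values mean less growth of the strain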
Details: growth OD

Measured: normalized growth

CC(C)CCCC(C)C1CCC2C3=CC[C@H]4C[C@@H](O)CC[C@]4(C)C3CC[C@@]21C (some centres not stated)
inactive: S. cerevisiae deletion strains, locus YJR066W, strain TOR1, active compounds read low 0.943 | S. cerevisiae deletion strains, locus YJR075W, strain HOC1, active compounds read low 0.995 | S. cerevisiae deletion strains, locus YKL009W, strain mrt4, active compounds read low 0.997 | S. cerevisiae deletion strains, locus YKL068W, active compounds read low 1 | S. cerevisiae deletion strains, locus YKL085W, strain MDH1 (second series), active compounds read low 0.988 | S. cerevisiae deletion strains, locus YKL085W, strain MDH1, active compounds read low 0.988 | S. cerevisiae deletion strains, locus YKL160W, strain elf1, active compounds read low 0.964 | S. cerevisiae deletion strains, locus YKR001C, strain vps1, active compounds read low 0.983 | S. cerevisiae deletion strains, locus YKR026C, strain gcn3, active compounds read low 0.999 | S. cerevisiae deletion strains, locus YKR091W, strain srl3, active compounds read low 0.967 | S. cerevisiae deletion strains, locus YLL001W, strain dnm1, active compounds read low 0.988 | S. cerevisiae deletion strains, locus YLL026W, active compounds read low 0.988 | S. cerevisiae deletion strains, locus YLL041C, strain sdh2, active compounds read low 0.975 | S. cerevisiae deletion strains, locus YLR027C, strain aat2, active compounds read low 0.982 | S. cerevisiae deletion strains, locus YLR039C, strain RIC1, active compounds read low 0.828 | S. cerevisiae deletion strains, locus YLR058C, strain SHM2, active compounds read low 1.02 | S. cerevisiae deletion strains, locus YLR102C, strain apc9, active compounds read low 0.99 | S. cerevisiae deletion strains, locus YLR113W, strain HOG1, active compounds read low 1.03 | S. cerevisiae deletion strains, locus YLR221C, strain rsa3, active compounds read low 0.946 | S. cerevisiae deletion strains, locus YLR258W, strain gsy2, active compounds read low 1 | S. cerevisiae deletion strains, locus YLR262C, strain YPT6 (second series), active compounds read low 0.859 | S. cerevisiae deletion strains, locus YLR262C, strain YPT6, active compounds read low 0.816 | S. cerevisiae deletion strains, locus YLR268W, strain sec22, active compounds read low 0.978 | S. cerevisiae deletion strains, locus YLR320W, strain mms22, active compounds read low 0.952 | S. cerevisiae deletion strains, locus YLR330W, strain CHS5, active compounds read low 1.04 | S. cerevisiae deletion strains, locus YLR342W, strain FKS1 (second series), active compounds read low 1.04 | S. cerevisiae deletion strains, locus YLR342W, strain FKS1, active compounds read low 0.994 | S. cerevisiae deletion strains, locus YLR357W, strain rsc2, active compounds read low 1.04 | S. cerevisiae deletion strains, locus YLR370C, strain arc18, active compounds read low 0.964 | S. cerevisiae deletion strains, locus YLR371W, strain rom2, active compounds read low 0.998 | S. cerevisiae deletion strains, locus YLR384C, strain iki3, active compounds read low 0.985 | S. cerevisiae deletion strains, locus YLR418C, strain cdc73, active compounds read low 0.943 | S. cerevisiae deletion strains, locus YML016C, strain PPZ1, active compounds read low 1.01 | S. cerevisiae deletion strains, locus YML032C, strain rad52, active compounds read low 1 | S. cerevisiae deletion strains, locus YML120C, strain ndi1, active compounds read low 0.965 | S. cerevisiae deletion strains, locus YML124C, strain tub3, active compounds read low 0.996 | S. cerevisiae deletion strains, locus YMR058W, strain fet3, active compounds read low 0.965 | S. cerevisiae deletion strains, locus YMR078C, strain ctf18, active compounds read low 0.989 | S. cerevisiae deletion strains, locus YMR125W, strain sto1, active compounds read low 1 | S. cerevisiae deletion strains, locus YMR129W, active compounds read low 0.992 | S. cerevisiae deletion strains, locus YMR205C, strain PFK2, active compounds read low 1 | S. cerevisiae deletion strains, locus YMR223W, strain ubp8, active compounds read low 0.99 | S. cerevisiae deletion strains, locus YMR231W, strain pep5, active compounds read low 0.991 | S. cerevisiae deletion strains, locus YMR263W, strain SAP30, active compounds read low 1.03 | S. cerevisiae deletion strains, locus YMR307W, strain GAS1, active compounds read low 1.05 | S. cerevisiae deletion strains, locus YNL067W, strain RPL9B, active compounds read low 0.991 | S. cerevisiae deletion strains, locus YNL071W, strain lat1, active compounds read low 0.932 | S. cerevisiae deletion strains, locus YNL183C, strain NPR1, active compounds read low 0.939 | S. cerevisiae deletion strains, locus YNL209W, strain ssb2, active compounds read low 0.987 | S. cerevisiae deletion strains, locus YNL233W, strain BNI4, active compounds read low 0.984 | S. cerevisiae deletion strains, locus YNL248C, strain rpa49, active compounds read low 0.922 | S. cerevisiae deletion strains, locus YNL250W, strain rad50, active compounds read low 0.999 | S. cerevisiae deletion strains, locus YNL271C, strain bni1, active compounds read low 0.994 | S. cerevisiae deletion strains, locus YNL298W, strain CLA4, active compounds read low 0.985 | S. cerevisiae deletion strains, locus YNL307C, strain MCK1, active compounds read low 0.996 | S. cerevisiae deletion strains, locus YNL322C, strain KRE1 (second series), active compounds read low 0.98 | S. cerevisiae deletion strains, locus YNR049C, strain mso1, active compounds read low 0.982 | S. cerevisiae deletion strains, locus YNR052C, strain pop2, active compounds read low 0.984 | S. cerevisiae deletion strains, locus YOL012C, strain htz1 0.805 | S. cerevisiae deletion strains, locus YOL147C, strain pex11, active compounds read low 0.994 | S. cerevisiae deletion strains, locus YOR001W, strain rrp6, active compounds read low 0.946 | S. cerevisiae deletion strains, locus YOR061W, strain CKA2, active compounds read low 1.01 | S. cerevisiae deletion strains, locus YOR069W, strain VPS5, active compounds read low 1.01 | S. cerevisiae deletion strains, locus YOR070C, strain gyp1, active compounds read low 0.985 | S. cerevisiae deletion strains, locus YOR080W, strain dia2, active compounds read low 0.981 | S. cerevisiae deletion strains, locus YOR083W, strain WHI5, active compounds read low 0.947 | S. cerevisiae deletion strains, locus YOR106W, strain vam3, active compounds read low 0.935 | S. cerevisiae deletion strains, locus YOR136W, strain idh2, active compounds read low 0.993 | S. cerevisiae deletion strains, locus YOR144C, strain elg1, active compounds read low 0.998 | S. cerevisiae deletion strains, locus YOR184W, strain ser1, active compounds read low 0.969 | S. cerevisiae deletion strains, locus YOR231W, strain MKK1, active compounds read low 0.976 | S. cerevisiae deletion strains, locus YOR265W, strain rbl2, active compounds read low 0.985 | S. cerevisiae deletion strains, locus YOR270C, strain vph1, active compounds read low 0.794 | S. cerevisiae deletion strains, locus YOR290C, strain snf2, active compounds read low 1.01 | S. cerevisiae deletion strains, locus YOR316C, strain cot1, active compounds read low 0.988 | S. cerevisiae deletion strains, locus YPL051W, strain arl3, active compounds read low 0.951 | S. cerevisiae deletion strains, locus YPL078C, strain atp4, active compounds read low 0.925 | S. cerevisiae deletion strains, locus YPL106C, strain sse1, active compounds read low 1.03 | S. cerevisiae deletion strains, locus YPL240C, strain hsp82, active compounds read low 0.97 | S. cerevisiae deletion strains, locus YPL241C, strain CIN2, active compounds read low 1.01 | S. cerevisiae deletion strains, locus YPL256C, strain CLN2, active compounds read low 1 | S. cerevisiae deletion strains, locus YPR119W, strain clb2, active compounds read low 0.99 | S. cerevisiae deletion strains, locus YPR141C, strain kar3, active compounds read low 0.994 | S. cerevisiae deletion strains, locus YPR163C, strain tif3, active compounds read low 0.994 | S. cerevisiae deletion strains, locus YPR167C, strain met16, active compounds read low 1.01 | S. cerevisiae deletion strains, strain wtn01, active compounds read low 0.97 | S. cerevisiae strains, strain wild type, active compounds read low 1.04
